Measurements reported in PubChem BioAssay AID2289 (National Center for Advancing Translational Sciences (NCATS), 2010).
The whole screen tested about 340,000 compounds, of which about 3,300 (0.97%) were called active. Inconclusive results (about 9%) are left out. Calls follow the shape of the dose curve; as a rule, active = well fitted inhibition curve with a large enough effect; inconclusive = small, poorly fitted or top-dose-only effect, or effect the other way; inactive = flat fitted curve, though single readings scatter. The list shows a part of the results.

experiment: qHTS Assay for Modulators of miRNAs and/or Inhibitors of miR-21; details: HeLa miR-21-FLuc reporter, luciferase luminescence, 48 h; actives lower the signal; also: nearly all actives have a fitted effect of over 55% in size
Excerpt: MLSCN Grant: 1 R21 NS059478-01 Assay Provider: Qihong Huang, The Wistar Institute NCGC Assay Overview: MicroRNAs (miRNAs) are endogenously encoded small (~20-25 nucleotides), nonprotein-coding RNAs that are involved in post-transcriptional repression of target messenger RNAs (mRNAs) (Le and Hannon, 2004). Estimated to be involved in the regulation of 30% of all protein-coding mRNAs (Filipowicz et al., 2008), miRNAs play a significant role in many biological processes including cellular differentiation and tissue development (Ghildiyal and Zamore, 2009).
NCGC Assay Protocol Summary: Reagents: HeLa cells stably expressing firefly luciferase (FLuc) under the control of a CMV promoter (upstream) and a miR-21 binding sequence directly downstream of the gene. These cells endogenously express miR-21. Control compounds used were compound C3 (provided by collaborator), N6-phenyladenosine (MP Biomedicals, 0215379625), and DMSO. Assay Summary: 6uL of HeLa miR-21-FLuc cells in assay buffer (DMEM, Invitrogen #21063-029; 10% FBS, HyClone #SH30071.03) were dispensed at 2000cells/well (3.3 x 10^5 cells/mL) into Greiner solid-white TC-treated 1536-well plates using a Multidrop Combi (Thermo Fisher Scientific). Plates were incubated for one hour at 37 degree Celsius, 95% humidity, 5% CO2. These assay plates were then treated with 23nL of compound or DMSO using a Kalypsys pin tool, which allows for delivery of a 24-point titration of each compound to the assay plate, with a final compound concentration ranging from approximately 40uM to 5pM. Assay plates were then incubated for 48 hours. After incubation, plates were allowed to come to RT for one hour prior to delivery of 3uL of 3X luciferase detection reagent. After a 15 minute incubation to allow for cell lysis, luciferase activity was measured using a ViewLux CCD imager (PerkinElmer), with an average exposure time of 2-12 seconds. Keywords: NIH Roadmap, MLPCN, MLSMR, qHTS, miR-21, microRNA, firefly luciferase, FLuc.
Potency is read from the fitted curve at half-maximal effect.

Potency, active:
C/C(=N\OCc1cccc(C(=O)O)c1)c1ccc(Cl)cc1 0.0414 µM
CC(=O)c1ccc(N2CCc3ccccc3C2)c([N+](=O)[O-])c1 9.27 µM
COc1ccc(NC(=O)CSc2nnc(NC(=O)Nc3ccc(OC)cc3)s2)cc1 0.826 µM
CCC(=O)Nc1nnc(/C=C/c2ccccc2)s1 13.1 µM
CCc1ccc(-n2nnc(-c3nc(-c4ccccc4)no3)c2C)cc1 1.17 µM
O=C(Nc1ncc(Cc2cccc(Cl)c2Cl)s1)C1CCCO1 (stereo unspecified) 7.36 µM
Cc1cc(C(=O)N/N=C/c2ccccc2)c(C)o1 6.56 µM
COc1ccc(Oc2ncnc3c2oc2ccccc23)cc1 11.7 µM
O=C(N/N=C/c1ccccc1[N+](=O)[O-])c1cccs1 2.93 µM
Cc1ccc(OCC(=O)O/N=C(\N)c2ccncc2)c(C)c1 4.14 µM
Cc1ccc2nc(-c3ccc(NC(=O)COc4ccccc4C(C)(C)C)cc3)sc2c1 6.56 µM
Cc1cc(C)c2c(N)c(C(=O)N/N=C/c3cccs3)sc2n1 1.47 µM
Cc1ccc(-c2cc(NC(=O)c3ccccc3Cl)on2)cc1 2.61 µM
O=C(O)c1cccc(N/N=C/c2cccc3ccccc23)c1 0.0826 µM
COc1cccc(/C=C2\CCC(C3CCCC3)C2=O)c1OC (stereo unspecified) 4.14 µM
FC(F)(F)c1ccnc(Oc2ccc(C3=NCCS3)cc2)c1 1.65 µM
COc1nccnc1NS(=O)(=O)c1ccc(NCc2cc(Br)ccc2O)cc1 18.5 µM
CN(CCC#N)C(=O)c1cc2c(s1)-c1ccccc1SC2 4.14 µM
O=C(COc1ccc(F)cc1)N1CCC(c2ccccc2)C1 (stereo unspecified) 13.1 µM
O=C(NC1CCCC1)c1cc(-c2cccc(Cl)c2)on1 4.65 µM
O=C(NCCCn1ccnc1)c1cc(-c2cccs2)on1 14.7 µM
O=C(Nc1ccc2ncccc2c1)c1ccccc1Br 1.65 µM
CC(C)c1nn2c(=O)cc(COC(=O)c3cccs3)nc2s1 8.26 µM
Cc1ccc(-c2cc(C(=O)NC3CCCC3)no2)cc1 1.31 µM
O=C(Nc1ccc(Br)cn1)c1cccc(-c2cc3ccccc3oc2=O)c1 3.69 µM
CCc1cc2c(SCC(=O)c3ccccc3)ncnc2s1 8.26 µM
Cc1ccc(Cn2nc(C)cc2C(=O)Nc2ccccc2Cl)cc1 7.36 µM
COc1cccc(NC(=O)c2c(-c3ccc(C)cc3)nnc3ccccc23)c1 4.65 µM
CCCCC#Cc1ccc2c(c1)COc1c3ccccc3nn1-2 2.07 µM
O=C(Nc1ccc(F)cc1F)c1ccc2ncsc2c1 13.1 µM
O=C(Nc1cccc2ccccc12)c1ccccc1 6.56 µM
Cc1c(-c2nsc(NC(=O)c3cccs3)n2)nnn1-c1ccc(F)cc1 0.521 µM
O=C(Cn1cnc2ccccc2c1=O)c1ccc2ccccc2c1 7.36 µM
Cn1c2ccccc2c(=O)c2ccc(-c3ccc4c(c3)OCO4)cc21 1.04 µM
NC(=O)c1ccccc1N/C=C/C(=O)c1cccs1 0.521 µM
Cn1c(=O)n(CCOc2ccccc2Cl)c2ccccc21 7.36 µM
CCN(/C=N/c1sc2c(c1C#N)CCCCC2)CC 3.69 µM
Cc1ccc2c(C)c(C(=O)N(C)C(C)c3ccon3)oc2c1C (stereo unspecified) 16.5 µM
O=C(NCCCN1CCOCC1)c1cc(-c2ccccc2)on1 18.5 µM
CCCSc1nc(N)nc(-c2cccs2)c1C#N 13.1 µM
CCOC(=O)c1cnc(-c2ccccc2)nc1N(C)C 7.36 µM
COc1ccc(C(=O)/C=C/Nc2cc(C)on2)cc1 2.93 µM
CCc1ccc(NC(=O)c2ccccc2SC)cc1 7.36 µM
CN(C(=O)c1cc(-c2ccccc2)on1)C1CCCCC1 2.07 µM
CC(C)C(=O)NC(=S)Nc1sc2c(c1C(N)=O)CCCC2 6.56 µM
Cc1ccccc1-c1nc(Cc2ccccc2)no1 14.7 µM
O/N=C/c1ccc(OCc2ccccc2)c(Br)c1 3.69 µM
COc1cccc([C@@H]2Oc3ccc(OC)cc3C(=O)[C@H]2OC(=O)NCc2ccc3c(c2)OCO3)c1 5.85 µM
O=C(N/N=C/c1ccc(N2CCOCC2)cc1)c1cccs1 3.29 µM
Nc1ccc(O)c2c(=O)cc(-c3ccccc3Cl)oc12 3.29 µM
O=C1C(C=NCCN2CCOCC2)=C(O)c2ccccc21 8.26 µM
COCCNC(=O)c1ccc2c(c1)ncn2-c1ccc(F)c(F)c1 16.5 µM
O=C(Nc1ccc(-c2nc3ncccc3o2)cc1)c1ccco1 1.85 µM
Cc1ccc(N/C=C2/Sc3ccccc3NC2=O)cc1 4.14 µM
O=C(NCc1ccccc1)c1cccc(COc2ccc3c(c2)CCC3)c1 0.585 µM
COc1ccc2c(c1)CC/C(=C/c1ccco1)C2=O 1.85 µM
S=C(c1ccc(-c2ccccc2Cl)o1)N1CCCCC1 3.29 µM
CCN(CC)c1ccc(-c2nc3cnccc3n2C)cc1 3.69 µM
Cc1ccccc1-c1nnc(Cc2ccccc2)o1 4.14 µM
Cc1cccc(Nc2n[nH]c(C)c2[N+](=O)[O-])c1 0.736 µM
COc1ccccc1NC(CC(=O)c1ccccc1)C(=O)OCC(=O)c1ccc(C)c(C)c1 (stereo unspecified) 1.04 µM
Cc1cccc(-n2ncc3c(NC4CCCCC4)ncnc32)c1 0.414 µM
C(=N\Nc1cc(N2CCCCC2)ncn1)/c1ccco1 2.93 µM
O=C(OCC(=O)N1CCOCC1)c1ccccc1Cc1ccccc1 2.93 µM
BrC(=C\c1ccccc1)/C=N/Nc1nc2ccccc2[nH]1 16.5 µM
COC(=O)Nc1ccc2c(c1)ncn2C1CCCCC1 18.5 µM
Cn1c(N)c(C(=O)/C=C/c2ccccc2)c(=O)[nH]c1=O 5.85 µM
CCCCN(C(=O)Cc1cccs1)c1nnc(-c2cccnc2)s1 14.7 µM
Cn1c(-c2cc3ccc(OC(=O)C(C)(C)C)cc3oc2=O)nc2ccccc21 3.69 µM
Cc1cc(Cl)c2oc(C(=O)NCCC3CCCCO3)c(C)c2c1 (stereo unspecified) 14.7 µM
CCCCNc1nc(N)nc(-c2cc(Cl)ccc2O)n1 0.927 µM
